Assay outcomes as filed in PubChem BioAssay.
Compounds with a hit are over-represented: about 2.3% of the library has one in this group of screens.
CHT allo act = allosteric activators of human choline transporter CHT; Q9GZV3; CHT-expressing cells, membrane potential dye, choline EC20; stronger effect = higher value; LV-AA mutant CHT in HEK293 cells; B-score at 10 µM; 310,000 tested, 0.49% active; AID 488977;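 active = initial fluorescence not abnormally high and integrated response B-score, plate-corrected, over 3 SD above library mean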
ANO1 block = inhibitors of mouse TMEM16A calcium-activated chloride channel | HEK293 TMEM16A/YFP iodide influx fluorescence, ionomycin | normalized B-score (activity score, 25-100; higher = stronger inhibition) at 10 µM | 310,000 tested, 1.2% active;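 active = ratio plate-corrected score three or more library SD toward inhibition, starting fluorescence score within five deviations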;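 note: score derived from kinetic fluorescence span divided by baseline fluorescence per well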
Target sequence (Q8BHY3 whole entry, looked up): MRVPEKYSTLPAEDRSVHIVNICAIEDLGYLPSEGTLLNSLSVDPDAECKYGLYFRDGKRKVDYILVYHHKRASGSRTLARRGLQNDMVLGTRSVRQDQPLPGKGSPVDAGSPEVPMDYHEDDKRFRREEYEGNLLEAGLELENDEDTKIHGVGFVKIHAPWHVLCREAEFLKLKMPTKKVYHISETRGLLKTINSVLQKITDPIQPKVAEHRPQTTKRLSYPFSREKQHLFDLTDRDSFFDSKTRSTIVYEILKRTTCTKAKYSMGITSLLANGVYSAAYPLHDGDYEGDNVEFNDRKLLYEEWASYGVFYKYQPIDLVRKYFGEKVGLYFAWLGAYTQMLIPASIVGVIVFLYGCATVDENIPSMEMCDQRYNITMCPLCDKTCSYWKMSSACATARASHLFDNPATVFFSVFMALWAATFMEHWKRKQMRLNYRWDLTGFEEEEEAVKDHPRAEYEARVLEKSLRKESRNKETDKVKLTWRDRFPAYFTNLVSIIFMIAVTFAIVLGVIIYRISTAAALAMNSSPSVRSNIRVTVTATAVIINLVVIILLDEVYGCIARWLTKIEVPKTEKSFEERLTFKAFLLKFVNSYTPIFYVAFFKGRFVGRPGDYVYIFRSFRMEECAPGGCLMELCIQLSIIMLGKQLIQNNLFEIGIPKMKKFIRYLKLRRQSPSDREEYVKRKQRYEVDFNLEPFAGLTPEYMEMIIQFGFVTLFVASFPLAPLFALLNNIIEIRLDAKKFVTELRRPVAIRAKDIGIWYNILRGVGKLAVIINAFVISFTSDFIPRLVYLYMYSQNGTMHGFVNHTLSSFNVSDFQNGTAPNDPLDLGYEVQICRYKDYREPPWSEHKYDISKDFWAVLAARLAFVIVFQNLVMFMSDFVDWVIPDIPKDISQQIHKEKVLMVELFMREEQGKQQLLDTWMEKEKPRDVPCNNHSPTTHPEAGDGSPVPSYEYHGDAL
TMEM16A act = activators or potentiators of mouse TMEM16A chloride channel; HEK293 TMEM16A/YFP-H148Q/I152L, iodide quench fluorescence; stronger effect = lower value; B-score at 10 µM; 340,000 tested, 0.3% active; AID 623877;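 active = fluorescence-ratio B-score plate-corrected deviation score at least 3 library SD below zero, with starting fluorescence score within 5 deviations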;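 note: channel opened by trigger with iodide after compound preincubation; score built on the fluorescence ratio of max minus min over baseline; more negative score means more quench and so TMEM16A activation or potentiation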
CHT inh = inhibitors of human choline transporter CHT. Q9GZV3. CHT-expressing cells, membrane potential dye, choline response; stronger effect = lower value. B-score at 10 µM. 310,000 tested, 0.86% active. AID 488975;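 active = B-score over 3 SD under the library average, and starting fluorescence ratio not unusually high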;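 note: choline stimulus applied at its EC90 after an EC20 pre-addition; B-score computed on integrated fluorescence ratio after choline addition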
CHT inh conf = confirmation of human choline transporter CHT inhibitors | shares compounds with CHT inh | AID 493221 | CHT activity remaining % of control (stronger effect = lower value), % at 10 µM | 2,400 tested, 70% active | CHT-expressing cells, choline membrane potential dye; LV-to-AA substituted CHT, HEK293 cells;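 active = choline transporter activity left, mean of duplicates at 10 µM, below buffer-only control mean minus 3 SD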;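 note: depolarization triggered by choline at its EC90 following an EC20 pre-addition; 0% = hemicholinium-3 full block and 100% = buffer-only control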
HEK293 CHT ctr = CHT inhibitor counter-screen hit in parental HEK293 cells | shares compounds with CHT inh | membrane potential dye, choline response; active = decrease or increase beyond buffer ±3SD | membrane potential ratio readout (active if shifted either direction beyond buffer ±3SD; no single direction) at 10 µM | 2,400 tested, 4% active | AID 493222;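 note: parental cells lack the transporter so any hit is non-specific; ratio is peak minus trough fluorescence over baseline after EC90 choline challenge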
The depositor's hits bear a star; i = inactive; x = no result given.

SMILES	CHT allo act	ANO1 block	TMEM16A act	CHT inh	CHT inh conf	HEK293 CHT ctr
C=C(C)COc1ccc(-c2[nH]ncc2-c2ccccc2OC)c(O)c1	i	i	i	i	x	x
O=C(CN1CCN(Cc2cccc(C(F)(F)F)c2)CC1)NCC(=O)Nc1ccc(F)c(F)c1F	x	x	i	x	x	x
Cc1cc(Cl)ccc1OCCCC(=O)N1CCN(C(=O)c2ccco2)CC1	i	i	i	-5.3*	68.1%*	i
COC(=O)c1ccc(COC(=O)C(CCS(C)(=O)=O)N2C(=O)c3ccccc3C2=O)cc1 (configuration not stated)	i	i	i	-6.31*	i	i
CCCn1c2ccccc2c2cnn(CC(=O)NCCCN3CCCC(C)C3)c(=O)c21 (configuration not stated)	i	i	i	-6.64*	26.1%*	i
Cc1c(N2C(=O)/C(=C\c3ccccc3O)SC2=S)c(=O)n(-c2ccccc2)n1C	i	i	i	i	x	x
N#Cc1ccsc1NC(=O)c1cccc([N+](=O)[O-])c1	i	i	i	i	x	x
CCN(C(=O)C1=COCCO1)c1nc2c(C)cccc2s1	i	i	i	i	x	x
O=C(Cn1ncc2c3ccccc3n(Cc3ccccc3)c2c1=O)NCCCN1CCCC1	i	i	i	-9.05*	24.6%*	i
Cc1cccc(-c2nc3ccccc3c(=O)n2N)c1	i	i	i	i	x	x
CCN(C(=O)COC(=O)CSc1ccccc1)c1c(N)n(Cc2ccccc2)c(=O)[nH]c1=O	i	i	i	i	x	x
CC(C)c1cc(O)c(-c2ccccc2)c(=O)n1-c1ccc(Cl)cc1	i	i	i	-5.01*	i	i
O=C(Cn1c(NCCCO)nc2ccccc21)c1ccc(Cl)cc1Cl	i	i	i	i	x	x
Cc1ccc(S(=O)(=O)NC2=C(N3CCN(Cc4ccccc4)CC3)C(=O)c3ccccc3C2=O)cc1	i	i	i	-5.55*	70.9%*	i
C=CCNC(=O)c1ccc(C2SCC(=O)N2Cc2ccccc2)cc1 (configuration not stated)	i	i	i	-6.97*	70.0%*	i
COc1ccc(C(=O)Oc2cccc(Nc3ncnc4ccccc34)c2)cc1OC	i	i	i	i	x	x
COc1ccc(Cl)cc1NC(=O)CN(C)C(=O)c1cc(C)oc1C	x	x	i	x	x	x
CCOc1ccc(S(=O)(=O)NCCC(=O)N(C)Cc2cccs2)cc1	x	x	i	x	x	x
O=C(NCCN1CCOCC1)c1ccc(Cl)c(S(=O)(=O)N2CCCCCC2)c1	i	i	i	i	x	x
Cc1ccc(-c2nnn(CC(=O)N(CCN3CCOCC3)C(C(=O)NC(C)(C)C)c3ccco3)n2)cc1 (configuration not stated)	i	i	i	-6.21*	23.8%*	-10.3*
Cc1nn(-c2nnc(NCc3ccccc3)nn2)c(C)c1Br	i	i	i	-5.28*	i	i
Cn1c(/C=C/N(Cc2ccccc2)c2ccccc2)c([N+](=O)[O-])c(=O)n(C)c1=O	i	i	i	-8.36*	49.5%*	i
Cc1c(NC(=O)CSc2nnc(C(C)Oc3ccc(Cl)cc3)n2-c2ccccc2)c(=O)n(-c2ccccc2)n1C (configuration not stated)	i	i	i	-10*	21.8%*	i
Clc1nc(Nc2ccc(N3CCOCC3)cc2)c2ccccc2n1	i	i	i	i	x	x
CCCSc1oc(-c2ccco2)nc1S(=O)(=O)c1ccccc1	i	i	i	i	x	x
SMILES	CHT allo act	ANO1 block	TMEM16A act	CHT inh	CHT inh conf	HEK293 CHT ctr
CC(C)N(C)Cc1cn(C)nc1-c1ccc(Oc2ccccc2)cc1	i	i	i	i	x	x
COc1cccc(NC(=O)CN(C)C(=O)c2ccc(S(=O)(=O)Nc3ccccc3F)cc2)c1	x	x	i	x	x	x
CCN(CC(=O)NCc1ccc(F)cc1)C(=O)c1ccc(Cl)cc1	i	i	i	i	x	x
Cc1onc(-c2ccccc2)c1C(=O)OCC(=O)N(CC(C)C)c1c(N)n(Cc2ccccc2)c(=O)[nH]c1=O	i	i	i	i	x	x
COc1ccc(-n2c(=S)[nH]c3cc(C(=O)NCCCN4CCOCC4)ccc3c2=O)cc1	i	i	i	-5.24*	47.2%*	i
O=[N+]([O-])c1ccc(O)c(/C=N/n2cnc3ccccc32)c1	i	25*	i	-5.01*	i	i
O=C(NCCCN1CCOCC1)c1ccc(Cl)c(S(=O)(=O)N2CCCCCC2)c1	i	i	i	-8.28*	36.5%*	i
Cc1ccc(C(=O)NNC(=S)NC(=O)COc2ccccc2)cc1	i	25*	i	-6.08*	i	i
CCC(CC)c1nnc(NC(=O)c2c(C)nn(Cc3ccccc3Cl)c2C)s1	i	i	i	-5.07*	i	i
CC(=O)c1c(O)cc(C(C)C)n(-c2ccccc2)c1=O	i	i	i	i	x	x
Cc1ccc2c(c1)N(CC(=O)NC1CCC(C)CC1)C(=O)CO2 (configuration not stated)	i	i	i	-5.87*	i	i
Cc1nonc1NC(=O)CSc1ccc(-c2ccccc2)nn1	i	i	x	-7.98*	23.3%*	i
O=C(Nc1ccccc1)OCCN1CCOCC1	x	x	i	x	x	x
Cc1cccc(N=Cc2cc(Br)cc(Cl)c2O)c1	i	i	i	-7.83*	57.0%*	i
CCOC(=O)c1c(NC(=O)CSc2ncn[nH]2)sc(C)c1C	i	i	i	-6.72*	i	i
O=C(c1ccccc1)N1N=C(C(F)(F)F)CC1(O)c1ccccc1 (configuration not stated)	i	i	i	i	x	x
Cc1noc(NS(=O)(=O)c2ccc(NC(=O)c3cccc(S(=O)(=O)Nc4ccccc4F)c3)cc2)c1C	x	x	i	x	x	x
COC(=O)C1(CC2CC(c3cccc(Br)c3)=NO2)CCN(C(=O)OC(C)(C)C)CC1 (configuration not stated)	i	i	i	-4.99*	i	i
Cc1c(-c2c(C#N)c(N)nc3c2CCCCCC3)cnn1C	i	i	i	i	x	x
O=C(COC(=O)/C=C/c1ccccc1)NNC(=O)c1ccccc1F	x	x	i	x	x	x
